Records with an inconclusive call do not appear. Active and inactive are the calls of the source. Calls come from the whole dose curve; as a rule, active = well fitted curve in the direction sought with a large enough effect; inconclusive = small, poorly fitted or top-dose-only effect, or another doubt; inactive = no such curve, though single readings can be large; an effect the other way counts as inactive or inconclusive.
Legend:
[1] = target: Cellular tumor antigen p53 (Homo sapiens) (UniProt P04637); test: Primary qHTS for small molecule compounds that upregulate eGFP-tagged delta133p53alpha (in N-terminal) cells. (AID 2060322); settings: NCI-H358 eGFP-delta133p53alpha fluorescence, 24 h; activation: stronger effect = higher value;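 note: series mostly up to about 56 µM; 0% = DMSO vehicle and 100% = reference activator; nearly all actives have a fitted effect of over 75% in size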
Procedure, shortened: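 NCI-H358 cells pre-induced 24 h with 10 ng/ml doxycycline to express N-terminal eGFP-delta133p53alpha, then dosed 24 h at 37C without doxycycline; fixed, Hoechst-stained, GFP intensity by laser scanning cytometry, normalized to DMSO (0%) and 57.5 uM 5-azacytidine (100%).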

[2] = target: Aldehyde dehydrogenase, mitochondrial (Homo sapiens) (UniProt P05091); test: qHTS for Inhibitors of the Aldehyde Dehydrogenase Family (ALDH2) Primary screen (AID 2061308);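 note: plate controls were vehicle for no effect and reference inhibitor for full effect; nearly all actives have a fitted effect of over 55% in size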
[3] = target: Retinaldehyde dehydrogenase 3 (Homo sapiens) (UniProt P47895); test: qHTS for Inhibitors of the Aldehyde Dehydrogenase Family (ALDH1A3) Validation screen (AID 2061312); note: % is set by controls: 0 for no effect and ±100 for the full control effect; nearly all actives have a fitted effect of over 45% in size
[4] = target: Retinaldehyde dehydrogenase 3 (Homo sapiens) (UniProt P47895); test: qHTS for Inhibitors of the Aldehyde Dehydrogenase Family (ALDH1A3) Primary screen (AID 2061315);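 note: plate controls were DMSO vehicle for no effect and reference inhibitor for full effect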

Cellular tumor antigen p53 (Homo sapiens), sequence (P04637 whole entry, looked up): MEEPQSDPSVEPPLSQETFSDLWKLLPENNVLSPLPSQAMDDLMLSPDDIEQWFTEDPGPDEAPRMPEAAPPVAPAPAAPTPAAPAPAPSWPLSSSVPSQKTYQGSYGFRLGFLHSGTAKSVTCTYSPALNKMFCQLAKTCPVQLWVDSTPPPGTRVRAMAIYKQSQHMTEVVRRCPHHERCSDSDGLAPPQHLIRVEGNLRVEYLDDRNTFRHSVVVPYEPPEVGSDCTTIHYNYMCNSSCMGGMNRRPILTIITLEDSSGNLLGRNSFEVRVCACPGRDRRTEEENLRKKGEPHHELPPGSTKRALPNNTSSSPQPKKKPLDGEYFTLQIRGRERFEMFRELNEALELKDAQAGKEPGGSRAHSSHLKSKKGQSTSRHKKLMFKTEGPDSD

CC(C)(F)C[C@@H](N[C@@H](c1ccc(-c2ccc(S(C)(=O)=O)cc2)cc1)C(F)(F)F)C(=O)NC1(C#N)CC1
inactive: activation [1] -8.11% | Potency [2] | Potency [3] | Potency [4]

NC(=O)c1ccc(F)c2c1C[C@@H](N(C1CCC1)C1CCC1)CO2
inactive: activation [1] -11.5% | Potency [2] | Potency [3] | Potency [4]

COc1ccc(C(=O)n2c(C)c(Cc3cccc(O[C@@H](C)C(=O)O)c3)c3cc(OC(F)(F)F)ccc32)cc1
inactive: activation [1] -3.82% | Potency [2] | Potency [3] | Potency [4]

CC(C)NC(=O)c1ccc(C#Cc2ccncc2)cn1
inactive: activation [1] 14.8% | Potency [2] | Potency [3] | Potency [4]

CCCC(C(=O)O)c1c(C)nc2ccc(Cl)cc2c1-c1ccccc1 (stereo not given)
inactive: activation [1] -1.91% | Potency [2] | Potency [3] | Potency [4]

O=C(NC/C=C/CN1CCN(c2cccc(Cl)c2Cl)CC1)c1ccc(-c2ccccn2)cc1
inactive: activation [1] 6.68% | Potency [2] | Potency [3] | Potency [4]

O=C(Nc1ccc(CN2CCOCC2)cc1)c1ccc(-c2cccc(Cl)c2)o1
inactive: activation [1] -8.59% | Potency [2] | Potency [3] | Potency [4]

c1ccc(Nc2nc3c(s2)CCCc2[nH]ncc2-3)nc1
inactive: activation [1] 8.59% | Potency [2] | Potency [3] | Potency [4]

Cc1c(C2=CCN(C(=O)N(C)C(C)C)CC2)nnn1-c1cccnc1F
inactive: activation [1] -9.55% | Potency [2] | Potency [3] | Potency [4]

O=C1C(Cc2ccc(O)cc2)N2C(=O)CCN(C(=O)NCc3ccccc3)C2CN1Cc1cccc2ccccc12 (stereo not given)
inactive: activation [1] 19.6% | Potency [2] | Potency [3] | Potency [4]

CC(C)[N+]1(C)C2CCC1CC(OC(=O)C(CO)c1ccccc1)C2 (stereo not given)
inactive: activation [1] 3.82% | Potency [2] | Potency [3] | Potency [4]

Cc1[nH]cnc1C1CCN(c2nc3cccc4c3n2CCC4=O)CC1
inactive: activation [1] 1.43% | Potency [2] | Potency [3] | Potency [4]

Cc1nc2cc(-c3cc(F)cc(C#N)c3)ccc2s1
inactive: activation [1] -1.91% | Potency [2] | Potency [3] | Potency [4]

Cn1c2ccc(F)cc2c2c(C(=O)N3CCCC3)cn(-c3ccccc3)c(=O)c21
inactive: activation [1] -5.25% | Potency [2] | Potency [3] | Potency [4]

NCc1c[nH]c(=S)n1[C@@H]1CCc2c(F)cc(F)cc2C1
inactive: activation [1] 0% | Potency [2] | Potency [3] | Potency [4]

CCN=C1N[C@@H]2[C@@H](O)[C@H](O)[C@@H](CO)O[C@@H]2S1
inactive: activation [1] 1.43% | Potency [2] | Potency [3] | Potency [4]

CCC1(O)CC2c3cc(OC)c(OC)cc3CCN2CC1CC(C)C (stereo not given)
inactive: activation [1] 3.82% | Potency [2] | Potency [3] | Potency [4]

O=C(O)CCc1ccc(NCc2cccc3c2CCCN3CCOc2ccccc2)cc1F
inactive: activation [1] 2.39% | Potency [2] | Potency [3] | Potency [4]

CON(C)C(=O)[C@H](O)[C@H](Cc1ccccc1)NC(=O)c1cc2cc(Cl)ccc2[nH]1
inactive: activation [1] -8.59% | Potency [2] | Potency [3] | Potency [4]

Cc1ccc(Cl)cc1N(CC(=O)Nc1c(F)cccc1F)S(C)(=O)=O
inactive: activation [1] 0.955% | Potency [2] | Potency [3] | Potency [4]

CCOc1cc(CC(=O)NC(CC(C)C)c2ccccc2N2CCCCC2)ccc1C(=O)O (stereo not given)
inactive: activation [1] -4.3% | Potency [2] | Potency [3] | Potency [4]

CC(=O)c1ccc2c(c1)[C@H](NC(=O)c1ccc(F)c(Cl)c1)[C@H](O)C(C)(C)O2
inactive: activation [1] 7.16% | Potency [2] | Potency [3] | Potency [4]

Cc1ccc(C(=O)C(C)CN2CCCCC2)cc1 (stereo not given)
inactive: activation [1] -2.39% | Potency [2] | Potency [3] | Potency [4]

CN(CCc1ccc(Nc2ncc(-c3cccnc3)s2)cc1)Cc1ccccc1
inactive: activation [1] -8.59% | Potency [2] | Potency [3] | Potency [4]

O=C(N[C@H](Cc1ccccc1)C(=O)O)c1sc2cc(F)ccc2c1Cl
inactive: activation [1] -9.55% | Potency [2] | Potency [3] | Potency [4]

COc1ccc(NC(=O)c2ccc(C(=N)N(C)C)cc2)c(C(=O)Nc2ccc(Cl)cn2)c1
inactive: activation [1] -8.59% | Potency [2] | Potency [3] | Potency [4]

CCCCCCOC(=O)/N=C(\N)c1ccc(NCc2nc3cc(C(=O)N(CCC(=O)OCC)c4ccccn4)ccc3n2C)cc1
inactive: activation [1] -0.955% | Potency [2] | Potency [3] | Potency [4]

COc1ccccc1N1CCN(CCCCNC(=O)c2ccc(-c3cscn3)cc2)CC1
inactive: activation [1] 4.3% | Potency [2] | Potency [3] | Potency [4]

COc1cc(-n2cnc3cc(-c4ccc(Cl)cc4)sc3c2=O)ccc1OCCN1CCCC1
inactive: activation [1] 18.1% | Potency [2] | Potency [3] | Potency [4]

O=C(O)C[C@@H](NC(=O)c1cc(-c2ccc(-c3ccncc3)cc2)cs1)c1ccccc1
inactive: activation [1] -1.43% | Potency [2] | Potency [3] | Potency [4]
